Test results reported in article PMC7862700, “An all-to-all approach to the identification of sequence-specific readers for epigenetic DNA modifications on cytosine”.

Experiments:
Assay in all cases: DAPPL (digital affinity profiling via proximity ligation, sequencing); 10 mM Tris-HCl pH 7.5, 50 mM NaCl, 1 mM DTT, 4% glycerol, room temperature, 30 min; GST-TFs on glutathione beads, 16-mer random dsDNA library, 0.1% formaldehyde crosslink after washing; high values mean tight binding
FLI1 = target: T1, FLI1 (Homo sapiens, UniProt Q01543 1-452); settings: protein: recombinant; tags: N-terminal GST; dsDNA, one strand shown
T1 sequence: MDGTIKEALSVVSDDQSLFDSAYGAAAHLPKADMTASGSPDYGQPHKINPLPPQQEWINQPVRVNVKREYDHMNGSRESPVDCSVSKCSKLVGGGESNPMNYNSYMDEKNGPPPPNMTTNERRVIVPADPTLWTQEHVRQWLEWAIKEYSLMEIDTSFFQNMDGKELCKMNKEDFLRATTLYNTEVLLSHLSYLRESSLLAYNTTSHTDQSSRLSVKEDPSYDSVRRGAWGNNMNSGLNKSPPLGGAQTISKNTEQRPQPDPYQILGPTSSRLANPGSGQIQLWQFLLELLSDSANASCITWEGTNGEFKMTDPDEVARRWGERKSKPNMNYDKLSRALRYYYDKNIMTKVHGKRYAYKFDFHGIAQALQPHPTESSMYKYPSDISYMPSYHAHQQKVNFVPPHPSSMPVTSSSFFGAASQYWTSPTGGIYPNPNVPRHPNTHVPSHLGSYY
Outline: (§1)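 The binding signal reported is, for every hexamer, its read frequency for a factor over its read frequency for the tag-only sample. Reads came from pools of yeast-expressed, GST-fused human transcription factors on glutathione beads, barcoded with DNA and mixed with that sample, which were incubated with 200 nmole of a random double-stranded 16-mer DNA library in Tris/NaCl/DTT/glycerol buffer at room temperature for 30 min. After washing, the pools were crosslinked with 0.1% formaldehyde, proximity-ligated with BsaI/T4 ligase for 1 h at 37 °C, PCR-amplified and sequenced on an Illumina NextSeq500.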

ELK1 = target: T2, ELK1 (Homo sapiens, UniProt P19419 1-428); settings: protein: recombinant; tags: N-terminal GST; dsDNA, one strand shown
T2 sequence: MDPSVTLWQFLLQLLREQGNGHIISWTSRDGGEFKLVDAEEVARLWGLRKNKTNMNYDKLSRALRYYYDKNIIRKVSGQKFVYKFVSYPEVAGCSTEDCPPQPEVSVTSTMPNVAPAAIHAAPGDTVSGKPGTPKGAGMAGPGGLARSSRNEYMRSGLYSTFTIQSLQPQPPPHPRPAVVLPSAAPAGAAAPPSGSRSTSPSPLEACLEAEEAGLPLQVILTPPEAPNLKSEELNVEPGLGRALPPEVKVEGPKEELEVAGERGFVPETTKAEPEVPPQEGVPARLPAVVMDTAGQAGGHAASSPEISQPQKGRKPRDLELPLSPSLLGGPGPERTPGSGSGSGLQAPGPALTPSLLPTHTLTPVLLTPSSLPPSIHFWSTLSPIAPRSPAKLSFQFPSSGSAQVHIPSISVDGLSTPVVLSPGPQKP
Outline: as §1

GABPA = target: T3, GABPA (Homo sapiens, UniProt Q06546 1-454); settings: protein: recombinant; tags: N-terminal GST; dsDNA, one strand shown
T3 sequence: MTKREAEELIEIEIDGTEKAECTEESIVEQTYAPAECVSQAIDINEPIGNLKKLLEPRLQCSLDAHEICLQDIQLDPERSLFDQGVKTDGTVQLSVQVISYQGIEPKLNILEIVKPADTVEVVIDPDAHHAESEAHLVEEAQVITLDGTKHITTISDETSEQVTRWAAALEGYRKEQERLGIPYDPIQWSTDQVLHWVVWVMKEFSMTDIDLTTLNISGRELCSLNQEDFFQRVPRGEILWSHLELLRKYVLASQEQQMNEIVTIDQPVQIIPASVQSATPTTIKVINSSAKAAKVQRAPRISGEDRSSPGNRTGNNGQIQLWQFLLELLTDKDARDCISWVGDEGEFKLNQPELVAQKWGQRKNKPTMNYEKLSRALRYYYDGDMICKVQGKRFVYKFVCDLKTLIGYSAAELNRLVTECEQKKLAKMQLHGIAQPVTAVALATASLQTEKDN
Outline: as §1

ERG = target: T4, ERG (Homo sapiens, UniProt P11308 1-479); settings: protein: recombinant; tags: N-terminal GST; dsDNA, one strand shown
T4 sequence: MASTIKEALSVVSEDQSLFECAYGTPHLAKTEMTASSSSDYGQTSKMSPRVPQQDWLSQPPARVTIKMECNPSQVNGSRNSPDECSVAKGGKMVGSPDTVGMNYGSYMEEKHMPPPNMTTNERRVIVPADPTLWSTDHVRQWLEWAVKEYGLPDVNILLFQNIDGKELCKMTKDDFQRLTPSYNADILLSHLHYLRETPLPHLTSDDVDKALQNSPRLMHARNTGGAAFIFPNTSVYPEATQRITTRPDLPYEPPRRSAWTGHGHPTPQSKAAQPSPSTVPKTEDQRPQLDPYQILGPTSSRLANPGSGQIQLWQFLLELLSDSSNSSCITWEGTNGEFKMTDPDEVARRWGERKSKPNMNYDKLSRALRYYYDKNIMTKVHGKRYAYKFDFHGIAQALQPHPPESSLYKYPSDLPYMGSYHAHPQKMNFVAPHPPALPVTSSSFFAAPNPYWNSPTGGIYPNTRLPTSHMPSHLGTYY
Outline: as §1

ELF1 = ELF1 (Homo sapiens, UniProt P32519 1-619); settings: protein: recombinant; tags: N-terminal GST; dsDNA, one strand shown
Outline: as §1

EHF = target: T5, EHF (Homo sapiens, UniProt Q9NZC4 1-300); settings: protein: recombinant; tags: N-terminal GST; dsDNA, one strand shown
T5 sequence: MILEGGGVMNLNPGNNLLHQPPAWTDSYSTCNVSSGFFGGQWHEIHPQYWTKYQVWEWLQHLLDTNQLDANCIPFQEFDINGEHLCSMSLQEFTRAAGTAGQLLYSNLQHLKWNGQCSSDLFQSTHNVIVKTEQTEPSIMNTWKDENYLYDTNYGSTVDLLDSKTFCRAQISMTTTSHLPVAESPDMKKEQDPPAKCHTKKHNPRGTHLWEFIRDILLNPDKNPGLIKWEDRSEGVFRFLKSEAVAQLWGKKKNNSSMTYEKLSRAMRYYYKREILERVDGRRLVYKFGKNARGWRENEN
Outline: as §1

SPI1 = SPI1 (Homo sapiens, UniProt P17947 1-270); settings: protein: recombinant; tags: N-terminal GST; dsDNA, one strand shown
Outline: as §1

SPIB = SPIB (Homo sapiens, UniProt Q01892 1-262); settings: protein: recombinant; tags: N-terminal GST; dsDNA, one strand shown
Outline: as §1

ELK3 = target: T6, ELK3 (Homo sapiens, UniProt P41970 1-407); settings: protein: recombinant; tags: N-terminal GST; dsDNA, one strand shown
T6 sequence: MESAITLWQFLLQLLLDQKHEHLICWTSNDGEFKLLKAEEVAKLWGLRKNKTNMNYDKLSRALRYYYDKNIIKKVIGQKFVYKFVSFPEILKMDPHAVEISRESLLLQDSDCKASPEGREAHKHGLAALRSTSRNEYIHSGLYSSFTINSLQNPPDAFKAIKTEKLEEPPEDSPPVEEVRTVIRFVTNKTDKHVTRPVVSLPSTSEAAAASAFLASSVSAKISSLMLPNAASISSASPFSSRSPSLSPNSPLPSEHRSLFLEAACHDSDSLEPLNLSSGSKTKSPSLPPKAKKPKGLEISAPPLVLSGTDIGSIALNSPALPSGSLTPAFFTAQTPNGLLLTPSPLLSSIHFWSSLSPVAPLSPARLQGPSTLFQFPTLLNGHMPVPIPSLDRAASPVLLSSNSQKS
Outline: as §1

FEV = target: T7, FEV (Homo sapiens, UniProt Q99581 1-238); settings: protein: recombinant; tags: N-terminal GST; dsDNA, one strand shown
T7 sequence: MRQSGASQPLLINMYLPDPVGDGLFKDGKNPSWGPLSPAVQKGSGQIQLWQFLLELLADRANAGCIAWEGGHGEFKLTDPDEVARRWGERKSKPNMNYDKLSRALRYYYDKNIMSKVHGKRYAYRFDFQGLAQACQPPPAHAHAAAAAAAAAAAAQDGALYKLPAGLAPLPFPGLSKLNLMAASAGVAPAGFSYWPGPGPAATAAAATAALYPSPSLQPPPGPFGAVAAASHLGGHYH
Outline: as §1

ETV5 = ETV5 (Homo sapiens, UniProt P41161 1-510); settings: protein: recombinant; tags: N-terminal GST; dsDNA, one strand shown
Outline: as §1

HSF1 = HSF1 (Homo sapiens, UniProt Q00613 1-529); settings: protein: recombinant; tags: N-terminal GST; chain copies: 3; dsDNA, one strand shown
Outline: as §1

SPIC = target: T8, SPIC (Homo sapiens, UniProt Q8N5J4 1-248); settings: protein: recombinant; tags: N-terminal GST; dsDNA, one strand shown
T8 sequence: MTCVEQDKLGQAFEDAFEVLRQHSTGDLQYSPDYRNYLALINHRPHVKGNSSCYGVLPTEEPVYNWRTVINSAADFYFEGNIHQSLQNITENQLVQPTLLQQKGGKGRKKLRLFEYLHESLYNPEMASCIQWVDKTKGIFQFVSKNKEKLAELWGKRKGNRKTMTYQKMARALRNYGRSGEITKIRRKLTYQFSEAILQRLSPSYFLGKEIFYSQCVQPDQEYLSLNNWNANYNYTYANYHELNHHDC
Outline: as §1

ELF4 = ELF4 (Homo sapiens, UniProt Q99607 1-663); settings: protein: recombinant; tags: N-terminal GST; dsDNA, one strand shown
Outline: as §1

ELK4 = target: T9, ELK4 (Homo sapiens, UniProt P28324-2 1-405); settings: protein: recombinant; tags: N-terminal GST; dsDNA, one strand shown
T9 sequence: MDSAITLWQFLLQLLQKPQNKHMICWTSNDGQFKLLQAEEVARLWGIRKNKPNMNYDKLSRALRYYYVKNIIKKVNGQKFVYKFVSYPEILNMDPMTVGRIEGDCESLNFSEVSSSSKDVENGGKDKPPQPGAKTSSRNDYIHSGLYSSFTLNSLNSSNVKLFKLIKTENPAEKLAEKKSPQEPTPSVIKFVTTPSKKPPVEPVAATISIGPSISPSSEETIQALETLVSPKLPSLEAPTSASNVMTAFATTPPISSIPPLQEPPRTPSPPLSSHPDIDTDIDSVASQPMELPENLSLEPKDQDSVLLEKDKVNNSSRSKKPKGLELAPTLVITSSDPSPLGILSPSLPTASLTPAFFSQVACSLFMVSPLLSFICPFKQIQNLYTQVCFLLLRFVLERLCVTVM
Outline: as §1

ELF3 = target: T10, ELF3 (Homo sapiens, UniProt P78545 1-371); settings: protein: recombinant; tags: N-terminal GST; dsDNA, one strand shown
T10 sequence: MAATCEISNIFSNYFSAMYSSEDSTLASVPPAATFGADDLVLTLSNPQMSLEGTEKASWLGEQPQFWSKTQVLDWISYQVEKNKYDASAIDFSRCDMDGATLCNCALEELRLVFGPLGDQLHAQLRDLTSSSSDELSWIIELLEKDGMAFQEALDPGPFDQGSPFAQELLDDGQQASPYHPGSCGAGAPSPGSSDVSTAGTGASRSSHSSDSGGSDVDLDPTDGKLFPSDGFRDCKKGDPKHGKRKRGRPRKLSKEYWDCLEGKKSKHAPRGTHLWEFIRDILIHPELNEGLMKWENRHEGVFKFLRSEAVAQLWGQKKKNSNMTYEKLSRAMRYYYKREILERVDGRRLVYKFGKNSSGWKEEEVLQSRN
Outline: as §1

CRX = CRX (Homo sapiens, UniProt O43186 1-299); settings: protein: recombinant; tags: N-terminal GST; dsDNA, one strand shown
Outline: as §1

ETV1 = ETV1 (Homo sapiens, UniProt P50549 1-477); settings: protein: recombinant; tags: N-terminal GST; dsDNA, one strand shown
Outline: as §1

Sequence of CRX (O43186 whole entry): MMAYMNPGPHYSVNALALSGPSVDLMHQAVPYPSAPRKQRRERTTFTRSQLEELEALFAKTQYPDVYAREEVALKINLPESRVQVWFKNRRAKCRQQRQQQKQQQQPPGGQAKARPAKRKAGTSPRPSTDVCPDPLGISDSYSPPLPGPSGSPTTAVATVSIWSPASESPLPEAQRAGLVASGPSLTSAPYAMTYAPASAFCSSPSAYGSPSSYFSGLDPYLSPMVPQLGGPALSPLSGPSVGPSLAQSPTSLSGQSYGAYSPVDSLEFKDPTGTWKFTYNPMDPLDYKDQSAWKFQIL
Sequence of ETV5 (P41161 whole entry): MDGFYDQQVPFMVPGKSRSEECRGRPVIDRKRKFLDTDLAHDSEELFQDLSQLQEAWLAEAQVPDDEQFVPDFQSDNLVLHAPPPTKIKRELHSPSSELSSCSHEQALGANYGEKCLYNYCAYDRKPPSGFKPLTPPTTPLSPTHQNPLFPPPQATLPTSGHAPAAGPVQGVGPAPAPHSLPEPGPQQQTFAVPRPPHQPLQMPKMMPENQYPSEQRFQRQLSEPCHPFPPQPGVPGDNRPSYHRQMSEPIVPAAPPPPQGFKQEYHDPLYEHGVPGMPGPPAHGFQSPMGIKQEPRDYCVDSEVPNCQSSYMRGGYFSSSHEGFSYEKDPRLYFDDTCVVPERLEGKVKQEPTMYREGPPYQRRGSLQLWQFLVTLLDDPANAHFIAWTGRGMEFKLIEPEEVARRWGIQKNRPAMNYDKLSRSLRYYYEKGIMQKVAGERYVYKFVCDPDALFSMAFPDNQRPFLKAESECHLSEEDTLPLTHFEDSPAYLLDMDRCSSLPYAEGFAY
Sequence of ELF1 (P32519 whole entry): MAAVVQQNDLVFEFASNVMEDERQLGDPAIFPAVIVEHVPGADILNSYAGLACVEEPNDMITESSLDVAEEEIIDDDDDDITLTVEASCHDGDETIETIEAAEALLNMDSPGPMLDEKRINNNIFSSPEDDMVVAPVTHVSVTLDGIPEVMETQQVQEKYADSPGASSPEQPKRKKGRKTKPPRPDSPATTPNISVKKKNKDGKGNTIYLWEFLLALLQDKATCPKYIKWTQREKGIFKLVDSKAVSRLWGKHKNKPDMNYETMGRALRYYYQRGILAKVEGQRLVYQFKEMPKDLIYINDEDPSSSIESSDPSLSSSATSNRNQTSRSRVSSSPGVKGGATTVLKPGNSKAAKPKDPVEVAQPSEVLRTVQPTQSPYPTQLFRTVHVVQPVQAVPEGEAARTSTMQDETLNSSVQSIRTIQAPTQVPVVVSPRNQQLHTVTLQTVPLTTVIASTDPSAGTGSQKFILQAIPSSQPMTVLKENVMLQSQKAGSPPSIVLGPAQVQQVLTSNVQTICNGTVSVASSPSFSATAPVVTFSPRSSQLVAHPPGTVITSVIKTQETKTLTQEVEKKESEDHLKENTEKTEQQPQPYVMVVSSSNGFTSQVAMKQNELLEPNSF
Sequence of HSF1 (Q00613 whole entry): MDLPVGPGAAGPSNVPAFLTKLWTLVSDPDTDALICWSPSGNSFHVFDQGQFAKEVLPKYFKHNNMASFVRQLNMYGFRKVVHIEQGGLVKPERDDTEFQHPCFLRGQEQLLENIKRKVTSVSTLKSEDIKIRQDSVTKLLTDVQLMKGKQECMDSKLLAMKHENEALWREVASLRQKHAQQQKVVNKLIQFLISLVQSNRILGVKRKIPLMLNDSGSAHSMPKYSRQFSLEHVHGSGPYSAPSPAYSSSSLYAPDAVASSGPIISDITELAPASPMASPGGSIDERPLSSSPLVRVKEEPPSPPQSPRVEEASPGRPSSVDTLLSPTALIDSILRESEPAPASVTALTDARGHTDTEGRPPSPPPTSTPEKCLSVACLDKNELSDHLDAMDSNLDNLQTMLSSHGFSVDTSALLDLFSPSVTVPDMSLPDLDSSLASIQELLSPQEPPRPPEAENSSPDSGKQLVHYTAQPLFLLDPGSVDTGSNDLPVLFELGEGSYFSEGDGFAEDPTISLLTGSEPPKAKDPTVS
Sequence of ELF4 (Q99607 whole entry): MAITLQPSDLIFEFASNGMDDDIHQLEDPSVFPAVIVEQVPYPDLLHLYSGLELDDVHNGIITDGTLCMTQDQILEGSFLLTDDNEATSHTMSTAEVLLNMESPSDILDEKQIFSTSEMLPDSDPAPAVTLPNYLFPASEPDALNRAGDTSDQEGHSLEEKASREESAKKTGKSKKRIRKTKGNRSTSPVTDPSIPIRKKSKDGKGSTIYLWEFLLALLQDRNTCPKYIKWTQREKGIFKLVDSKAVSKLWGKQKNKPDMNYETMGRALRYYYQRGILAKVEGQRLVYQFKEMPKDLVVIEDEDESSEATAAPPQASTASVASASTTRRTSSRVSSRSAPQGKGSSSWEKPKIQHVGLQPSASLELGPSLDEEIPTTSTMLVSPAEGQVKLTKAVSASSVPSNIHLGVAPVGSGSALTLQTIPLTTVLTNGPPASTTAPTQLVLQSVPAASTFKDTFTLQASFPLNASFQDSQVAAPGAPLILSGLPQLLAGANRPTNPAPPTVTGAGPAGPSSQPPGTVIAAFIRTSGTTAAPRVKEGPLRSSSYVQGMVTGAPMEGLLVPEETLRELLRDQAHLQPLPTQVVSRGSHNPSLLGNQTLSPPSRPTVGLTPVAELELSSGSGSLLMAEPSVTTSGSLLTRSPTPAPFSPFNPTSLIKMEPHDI
Sequence of ETV1 (P50549 whole entry): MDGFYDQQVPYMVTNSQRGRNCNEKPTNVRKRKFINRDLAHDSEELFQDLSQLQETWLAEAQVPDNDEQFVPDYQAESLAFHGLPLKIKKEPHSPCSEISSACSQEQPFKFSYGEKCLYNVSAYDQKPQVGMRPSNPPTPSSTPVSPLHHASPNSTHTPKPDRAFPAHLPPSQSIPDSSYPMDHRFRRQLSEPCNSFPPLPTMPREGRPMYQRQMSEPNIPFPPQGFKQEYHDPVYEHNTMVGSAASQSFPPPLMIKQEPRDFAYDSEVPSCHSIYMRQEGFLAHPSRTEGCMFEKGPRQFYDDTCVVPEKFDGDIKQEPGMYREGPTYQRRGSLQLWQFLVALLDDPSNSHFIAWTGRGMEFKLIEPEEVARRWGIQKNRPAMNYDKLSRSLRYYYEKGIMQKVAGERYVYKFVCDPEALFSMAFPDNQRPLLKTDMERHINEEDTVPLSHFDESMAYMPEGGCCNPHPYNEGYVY
Sequence of SPIB (Q01892 whole entry): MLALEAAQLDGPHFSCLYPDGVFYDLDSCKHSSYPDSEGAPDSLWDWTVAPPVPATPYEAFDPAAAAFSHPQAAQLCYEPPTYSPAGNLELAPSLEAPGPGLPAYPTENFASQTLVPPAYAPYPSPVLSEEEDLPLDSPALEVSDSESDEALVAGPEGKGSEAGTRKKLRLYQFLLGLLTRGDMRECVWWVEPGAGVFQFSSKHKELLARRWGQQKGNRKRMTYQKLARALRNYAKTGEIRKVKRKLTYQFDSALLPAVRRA

| Sequence | binding signal (FLI1) | binding signal (ELK1) | binding signal (GABPA) | binding signal (ERG) | binding signal (ELF1) | binding signal (EHF) | binding signal (SPI1) | binding signal (SPIB) | binding signal (ELK3) | binding signal (FEV) | binding signal (ETV5) | binding signal (HSF1) | binding signal (SPIC) | binding signal (ELF4) | binding signal (ELK4) | binding signal (ELF3) | binding signal (CRX) | binding signal (ETV1) |
| --- | --- | --- | --- | --- | --- | --- | --- | --- | --- | --- | --- | --- | --- | --- | --- | --- | --- | --- |
| AACGTT | 1.07 fold enrichment (6-mer frequency, TF over GST control) | 1.15 fold enrichment (6-mer frequency, TF over GST control) | 1.04 fold enrichment (6-mer frequency, TF over GST control) | 1.15 fold enrichment (6-mer frequency, TF over GST control) | 1.14 fold enrichment (6-mer frequency, TF over GST control) | 1.09 fold enrichment (6-mer frequency, TF over GST control) | 1.06 fold enrichment (6-mer frequency, TF over GST control) | 1.15 fold enrichment (6-mer frequency, TF over GST control) | 1.28 fold enrichment (6-mer frequency, TF over GST control) | 1.08 fold enrichment (6-mer frequency, TF over GST control) | 1.07 fold enrichment (6-mer frequency, TF over GST control) | 1.32 fold enrichment (6-mer frequency, TF over GST control) | 1.23 fold enrichment (6-mer frequency, TF over GST control) | 1.14 fold enrichment (6-mer frequency, TF over GST control) | 1.02 fold enrichment (6-mer frequency, TF over GST control) | 1.05 fold enrichment (6-mer frequency, TF over GST control) | 1.02 fold enrichment (6-mer frequency, TF over GST control) | 1.1 fold enrichment (6-mer frequency, TF over GST control) |
| GAATAT | 1.08 fold enrichment (6-mer frequency, TF over GST control) | 1.08 fold enrichment (6-mer frequency, TF over GST control) | 1.11 fold enrichment (6-mer frequency, TF over GST control) | 1.04 fold enrichment (6-mer frequency, TF over GST control) | 1.12 fold enrichment (6-mer frequency, TF over GST control) | 1.04 fold enrichment (6-mer frequency, TF over GST control) | 1.08 fold enrichment (6-mer frequency, TF over GST control) | 1.01 fold enrichment (6-mer frequency, TF over GST control) | 1.12 fold enrichment (6-mer frequency, TF over GST control) | 1.03 fold enrichment (6-mer frequency, TF over GST control) | 1.07 fold enrichment (6-mer frequency, TF over GST control) | 1.67 fold enrichment (6-mer frequency, TF over GST control) | 1.13 fold enrichment (6-mer frequency, TF over GST control) | 1.05 fold enrichment (6-mer frequency, TF over GST control) | 1.07 fold enrichment (6-mer frequency, TF over GST control) | 1.09 fold enrichment (6-mer frequency, TF over GST control) | 1.2 fold enrichment (6-mer frequency, TF over GST control) | 1.03 fold enrichment (6-mer frequency, TF over GST control) |
